Test results from PubChem BioAssay (Tox21).
“And” between values parts separate entries of the source, which are not always exact repeats. Identical values can stand only once. Results filed as inconclusive are left out. Some compounds were tested as several samples or in several runs, with calls that do not always agree. The source made the active and inactive calls. The call rests on the fitted dose curve; in most records, active means well fitted curve in the direction sought with a large enough effect in the repeat runs; inconclusive means weak or mixed curves; inactive means no such curve, though single readings can be large; an effect the other way counts as inactive or inconclusive.

How the values were obtained:
[1] = qHTS RealTime-Glo MT Cell Viability Assay in HepG2 cells - 40 hour (AID 1224870); further: nearly all actives have a fitted effect of over 50% in size
Summary of the method: (§1)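 HepG2 cells mixed with RealTime-Glo MT reagents (NanoLuc plus cell-permeant prosubstrate) were seeded at 600 cells/well, incubated 5 h at 37 C/5% CO2, then pinned with compounds in DMSO; nonlytic luminescence tracked viability during 40 h treatment.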

[2] = A CellTox Green Cytotoxicity Assay to monitor cytotoxicity in HEK293 cells - 40 hour (AID 1224871); further: nearly all actives have a fitted effect of over 45% in size
Summary of the method: (§2)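 Nonlytic real-time cytotoxicity: HEK293 + CellTox Green reagent plated, 5 h preincubation, pintool compound addition (23 nL in DMSO), 37 C for 40 h, fluorescence measured at successive time points.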

[3] = qHTS RealTime-Glo MT Cell Viability Assay in HEK293 cells - 16 hour (AID 1224872); further: nearly all actives have a fitted effect of over 50% in size; further: potency means the concentration at half of the fitted maximal effect
Summary of the method: (§3)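 Reads taken at 0, 8, 16, 24, 32 and 40 h from the same wells. HEK293 cells (600/well) carried RealTime-Glo reagents from seeding, with compound added after a 5 h settle at 37 C.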

[4] = qHTS RealTime-Glo MT Cell Viability Assay in HepG2 cells - 8 hour (AID 1224873); further: nearly all actives have a fitted effect of over 55% in size
Summary of the method: as §1

[5] = qHTS RealTime-Glo MT Cell Viability Assay in HEK293 cells - 40 hour (AID 1224874); conditions: RealTime-Glo luminescence; max response: stronger effect = lower value; further: nearly all actives have a fitted effect of over 50% in size; further: potency means the concentration at half of the fitted maximal effect
Summary of the method: (§4)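 Cells were seeded together with NanoLuc luciferase and a prosubstrate that viable cells reduce to a luciferase substrate. After a 5 h incubation at 37 C/5% CO2, compounds were added and luminescence was measured repeatedly during 40 h of treatment.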

[6] = A CellTox Green Cytotoxicity Assay to monitor cytotoxicity in HEK293 cells - 24 hour (AID 1224875); further: series mostly up to about 77 µM; nearly all actives have a fitted effect of over 45% in size
Summary of the method: as §2

[7] = A CellTox Green Cytotoxicity Assay to monitor cytotoxicity in HepG2 cells - 16 hour (AID 1224876); further: nearly all actives have a fitted effect of over 45% in size
Summary of the method: (§5)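 Read-out is fluorescence of a cyanine dye excluded from live cells that stains DNA of dead HepG2 cells, with signal proportional to cytotoxicity. Plates were read at 0, 8, 16, 24, 32 and 40 h after compound addition.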

[8] = qHTS RealTime-Glo MT Cell Viability Assay in HepG2 cells - 32 hour (AID 1224877); further: nearly all actives have a fitted effect of over 55% in size
Summary of the method: (§6)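 HepG2 suspension premixed with RealTime-Glo reagents is plated at 600 cells per well and left 5 h at 37 C/5% CO2. Compounds in DMSO then go in, and bioluminescence reflecting viable cell number is recorded over 40 h.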

[9] = A CellTox Green Cytotoxicity Assay to monitor cytotoxicity in HepG2 cells - 24 hour (AID 1224878); further: nearly all actives have a fitted effect of over 45% in size; further: potency means the concentration at half of the fitted maximal effect
Summary of the method: as §5

[10] = A CellTox Green Cytotoxicity Assay to monitor cytotoxicity in HepG2 cells - 40 hour (AID 1224879); further: nearly all actives have a fitted effect of over 40% in size
Summary of the method: as §5

[11] = qHTS RealTime-Glo MT Cell Viability Assay in HEK293 cells - 0 hour (AID 1224880)
Summary of the method: as §4

[12] = A CellTox Green Cytotoxicity Assay to monitor cytotoxicity in HEK293 cells - 32 hour (AID 1224881); further: nearly all actives have a fitted effect of over 40% in size
Summary of the method: as §2

[13] = A CellTox Green Cytotoxicity Assay to monitor cytotoxicity in HepG2 cells - 0 hour (AID 1224882); further: nearly all actives have a fitted effect of over 35% in size
Summary of the method: as §5

[14] = A CellTox Green Cytotoxicity Assay to monitor cytotoxicity in HepG2 cells - 32 hour (AID 1224883); further: nearly all actives have a fitted effect of over 50% in size
Summary of the method: as §5

[15] = A CellTox Green Cytotoxicity Assay to monitor cytotoxicity in HEK293 cells - 8 hour (AID 1224884); further: nearly all actives have a fitted effect of over 35% in size
Summary of the method: as §2

[16] = qHTS RealTime-Glo MT Cell Viability Assay in HepG2 cells - 16 hour (AID 1224885); further: nearly all actives have a fitted effect of over 50% in size
Summary of the method: as §6

[17] = qHTS RealTime-Glo MT Cell Viability Assay in HEK293 cells - 24 hour (AID 1224886); further: nearly all actives have a fitted effect of over 50% in size; further: potency means the concentration at half of the fitted maximal effect
Summary of the method: as §3

[18] = qHTS RealTime-Glo MT Cell Viability Assay in HEK293 cells - 8 hour (AID 1224887); further: nearly all actives have a fitted effect of over 50% in size; further: potency means the concentration at half of the fitted maximal effect
Summary of the method: as §4

[19] = A CellTox Green Cytotoxicity Assay to monitor cytotoxicity in HEK293 cells - 16 hour (AID 1224888); further: nearly all actives have a fitted effect of over 35% in size
Summary of the method: as §2

[20] = qHTS RealTime-Glo MT Cell Viability Assay in HepG2 cells - 0 hour (AID 1224889); further: nearly all actives have a fitted effect of over 50% in size
Summary of the method: as §6
On the % scale 0 is the no-effect control and ±100 the full control effect.

OCC#CCO
inactive: Potency [1] | Potency [2] | Potency [3] | Potency [4] | max response [5] 0.572% and 1.12% | Potency [6] | Potency [7] | Potency [8] | Potency [9] | Potency [10] | Potency [11] | Potency [12] | Potency [13] | Potency [14] | Potency [15] | Potency [16] | Potency [17] | Potency [18] | Potency [19]

CN(CCOc1ccc(CC2SC(=O)NC2=O)cc1)c1ccccn1 (centres undefined)
inactive: Potency [1] | Potency [2] | Potency [3] | Potency [4] | max response [5] -1.82% | Potency [6] | Potency [7] | Potency [8] | Potency [9] | Potency [11] | Potency [12] | Potency [14] | Potency [15] | Potency [16] | Potency [17] | Potency [18] | Potency [19]

CCOC(=O)[C@H](CCc1ccccc1)N[C@@H](C)C(=O)N1Cc2ccccc2C[C@H]1C(=O)O
inactive: Potency [1] | Potency [2] | Potency [3] | Potency [4] | max response [5] -0.607% and -1.19% | Potency [6] | Potency [7] | Potency [8] | Potency [9] | Potency [10] | Potency [11] | Potency [12] | Potency [13] | Potency [14] | Potency [15] | Potency [16] | Potency [17] | Potency [18] | Potency [19]

CS(=O)(=O)Nc1ccc([N+](=O)[O-])cc1Oc1ccccc1
inactive: Potency [1] | Potency [2] | Potency [3] | Potency [4] | max response [5] -6.51% and 1.07% | Potency [6] | Potency [7] | Potency [8] | Potency [9] | Potency [10] | Potency [13] | Potency [14] | Potency [15] | Potency [16] | Potency [17] | Potency [18] | Potency [19]

CNC[C@H](O)[C@@H](O)[C@H](O)[C@H](O)CO
inactive: Potency [1] | Potency [2] | Potency [3] | Potency [4] | max response [5] 8.02% and 0.166% | Potency [6] | Potency [7] | Potency [8] | Potency [9] | Potency [10] | Potency [11] | Potency [14] | Potency [15] | Potency [16] | Potency [17] | Potency [18] | Potency [19] | Potency [20]

OC1CCCC1
inactive: Potency [1] | Potency [2] | Potency [3] | Potency [4] | max response [5] 8.58% and -2.67% | Potency [6] | Potency [7] | Potency [8] | Potency [9] | Potency [11] | Potency [12] | Potency [13] | Potency [14] | Potency [15] | Potency [16] | Potency [17] | Potency [18] | Potency [19] | Potency [20]

NCCNCCNCCNCCN
inactive: Potency [1] | Potency [2] | Potency [3] | Potency [4] | max response [5] 1.39% and 5.6% | Potency [6] | Potency [7] | Potency [8] | Potency [9] | Potency [10] | Potency [11] | Potency [13] | Potency [14] | Potency [15] | Potency [16] | Potency [17] | Potency [18] | Potency [19] | Potency [20]

O=S(=O)(O)CCS
inactive: Potency [1] | Potency [2] | Potency [3] | Potency [4] | max response [5] 0.917% and -2.58% | Potency [6] | Potency [7] | Potency [8] | Potency [9] | Potency [10] | Potency [11] | Potency [13] | Potency [14] | Potency [15] | Potency [16] | Potency [17] | Potency [18] | Potency [19] | Potency [20]

CCC(C)C=O (centres undefined)
inactive and 13.8 µM (active): Potency [18]
inactive and 6.92 µM (active): Potency [3]
inactive and 3.89 µM (active): Potency [17]
inactive and 21.9 µM (active): Potency [9]
active: Potency [5] 3.09 µM
inactive: Potency [1] | Potency [2] | Potency [4] | max response [5] -3.52% | Potency [6] | Potency [7] | Potency [8] | Potency [10] | Potency [11] | Potency [13] | Potency [14] | Potency [15] | Potency [16] | Potency [19] | Potency [20]

CCCCOCCO
inactive: Potency [1] | Potency [2] | Potency [3] | Potency [4] | max response [5] 3.58% and 5.47% | Potency [6] | Potency [7] | Potency [8] | Potency [9] | Potency [10] | Potency [11] | Potency [12] | Potency [13] | Potency [14] | Potency [15] | Potency [16] | Potency [17] | Potency [18] | Potency [19]

NS(=O)(=O)c1cc2c(cc1Cl)NC=NS2(=O)=O
inactive: Potency [1] | Potency [2] | Potency [3] | Potency [4] | max response [5] 7.37% and 0.52% | Potency [6] | Potency [7] | Potency [8] | Potency [9] | Potency [10] | Potency [11] | Potency [12] | Potency [13] | Potency [14] | Potency [15] | Potency [16] | Potency [17] | Potency [18] | Potency [19] | Potency [20]

Clc1cc(Cl)c(Cl)cc1Cl
inactive: Potency [1] | Potency [2] | Potency [3] | Potency [4] | max response [5] 4.68% and 15.5% | Potency [6] | Potency [7] | Potency [8] | Potency [9] | Potency [10] | Potency [11] | Potency [13] | Potency [14] | Potency [15] | Potency [16] | Potency [17] | Potency [18] | Potency [19]
